Measured values as given in PubChem BioAssay AID623908 (Johns Hopkins Ion Channel Center, 2012).
Among all 2,500 compounds or so, about 1,500 (60%) were called active.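 The calls were made as follows: active = duplicate-averaged ratio beyond 3 SD from buffer wells, up or down, though filed actives are nearly all decreases; inactive = the rest.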 The set was probably picked from earlier hits. Not all results are given here.

Experiment: dye ratio change in CHT-lacking host cells – cell-based, parental HEK293, membrane potential dye, counter-screen for CHT activator project (AID 623908)
Settings: parental HEK293, membrane potential dye fluorescence (FDSS); at 10 µM; measured after EC20 choline addition
With `CCN(CC)CCCNC(=O)c1cn(C)c2ccc(S(=O)(=O)N(C)C3CCCCC3)cc2c1=O` the ratio readout change was -36.4 (active).
For `CC1(C)Cc2c(sc3nc4n(c(=N)c23)CCCCC4)CO1`, the ratio readout change was -42.5 (active).
In the case of `Clc1ccc(COn2c(-c3ccc(Cl)cc3Cl)nc3ncccc32)cc1`, the ratio readout change is reported as “inactive”.
For `CN1CCc2c(sc3c2c(NCc2ccco2)nc2nnnn23)C1`, the ratio readout change was -34.6 (active).
With `CCOC(=O)c1cccnc1NC(=O)c1ccncc1` the ratio readout change was -20.3 (active).
With `O=C(Nc1ccncc1)c1ccc(Cl)c([N+](=O)[O-])c1` the ratio readout change was -45.8 (active).
With `Cc1cc2c(cc1C)[n+](C)cn2CC(O)COCC1CC=CCC1` (stereo unspecified) the ratio readout change was -37.2 (active).
For `COc1cc2c(cc1OC)C(c1cccc([N+](=O)[O-])c1)=NCC2`, the ratio readout change was -64.5 (active).
In the case of `COc1ccccc1NC(=O)CN(c1ccccc1OC)S(=O)(=O)c1ccccc1`, the ratio readout change is reported as “inactive”.
In the case of `COc1ccc(Nc2cc(C)nc(-n3nc(C)cc3C)n2)cc1`, the ratio readout change is reported as “inactive”.
With `O=C(COC(=O)C1CCN(S(=O)(=O)c2ccc3c(c2)OCCO3)CC1)Nc1ccccc1OC(F)F` the ratio readout change was “inactive”.
In the case of `Cc1nnc(-c2ccc(Oc3ccc(C)c(C)c3)c([N+](=O)[O-])c2)o1`, the ratio readout change is reported as “inactive”.
With `CCN(CC)CCC(c1cc(OC)c(OC)c(OC)c1)c1c(OC)cc(OC)c2c(-c3ccccc3)cc(=O)oc12` (stereo unspecified) the ratio readout change was -25.5 (active).
In the case of `C[C@H]1CCC(=O)N([C@H](CSc2ccccc2)Cc2ccccc2)CC1`, the ratio readout change is reported as “inactive”.
In the case of `COc1nc(N=C(N)N)nc2c(C)cccc12`, the ratio readout change is reported as -78.8 (active).
For `Cc1ccc(-n2c(SCC(=O)N3c4ccccc4Sc4ccccc43)nnc2-c2ccncc2)cc1`, the ratio readout change was “inactive”.
For `COc1ccc([N+](=O)[O-])cc1N(CC(O)CN(CC(C)C)CC(C)C)S(=O)(=O)c1ccc(C)cc1` (stereo unspecified), the ratio readout change was “inactive”.
With `O=C1c2ccccc2C(=O)c2c1cccc2N1CCN(CCO)CC1` the ratio readout change was -73.9 (active).
In the case of `COc1cccc(C(=O)NC(=O)Nc2nc(C)cc(C(F)(F)F)n2)c1`, the ratio readout change is reported as -43.4 (active).
In the case of `N=c1c2c3c(sc2ncn1CCCN1CCOCC1)CCCCC3`, the ratio readout change is reported as -59.9 (active).
With `Cc1nnc(C)c2c(C)n(N)c(C)c12` the ratio readout change was -51.8 (active).
With `Cc1nc2ccccc2c2oc(C(=O)NCCCN3CCC(C)CC3)cc12` the ratio readout change was -28.4 (active).
For `CN1CCN(c2cc3c(cc2F)c(=O)c(C(=O)O)cn3CCF)CC1`, the ratio readout change was -29.7 (active).
With `Nc1ccccc1SCc1cc([N+](=O)[O-])cc2c1OCOC2` the ratio readout change was “inactive”.
In the case of `CCCCCCCCCCOC(=O)Cn1c(COc2cccc(OC)c2)[n+](C)c2ccccc21`, the ratio readout change is reported as -43.3 (active).
In the case of `CC(C)CC(COCc1ccc(Cl)cc1)N1CCN(C(=O)c2ccc(C(F)(F)F)cc2)CCC1=O` (stereo unspecified), the ratio readout change is reported as “inactive”.
For `COC(=O)c1ccc(C(NC(=O)OCc2ccccc2)/C(C)=C/[C@@H](C)C(=O)NCc2ccc(OC)c(OC)c2)cc1` (stereo partly specified), the ratio readout change was “inactive”.
With `O=C(C1=C(O)C(=O)N(Cc2ccccc2)C1c1ccco1)c1ccco1` (stereo unspecified) the ratio readout change was “inactive”.
In the case of `Cc1cc(=O)oc2c(C)c(OC(C)C(=O)NC3CCN(Cc4ccccc4)CC3)ccc12` (stereo unspecified), the ratio readout change is reported as -52.2 (active).
For `O=C(CCC1CCN(C(=O)c2cccc(Cl)c2F)CC1)Nc1ccccc1`, the ratio readout change was “inactive”.
With `CCn1cc(S(=O)(=O)c2cccc(C)c2)c(=O)c2cc(F)c(N3CCN(C)CC3)cc21` the ratio readout change was -55.2 (active).
